The source of these data is PubChem BioAssay (NCI).

About 83,000 compounds went through this panel and 20% of them were active in at least one assay; those are over-represented in the sample as a whole.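 For each line, cells grew in 96-well plates with the test compound present at a single concentration for 48 hours.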 Values without a mark were called inactive. The source made the active and inactive calls. The calls were made as follows: active = growth percent below 10; inactive = the rest.

Some test systems named below: SK-MEL-2 melanoma; EKVX NSCLC; SN12C renal; UO-31 renal; TK-10 renal; ACHN renal; CAKI-1 renal; A498 renal; CCRF-CEM leukemia; MOLT-4 leukemia; RPMI-8226 leukemia; OVCAR-8 ovarian; OVCAR-5 ovarian; OVCAR-4 ovarian; SK-OV-3 ovarian; OVCAR-3 ovarian; HS 578T breast; NCI/ADR-RES ovarian; IGROV1 ovarian.
Common to all, as to experiment: NCI-60 one-dose screen, 48 h (100 = growth as untreated, 0 = no growth, -100 = all killed)
Holding throughout (details): 10 µM unless noted

For the compound `COc1cccc(-c2nc3sccn3c2-c2ccnc(NCCCNS(=O)(=O)c3c(Cl)cccc3Cl)c2)c1`, the growth in the experiment with SK-MEL-2 melanoma is 67.5%; with EKVX NSCLC it was 58.7%; with SN12C renal it was 60.9%; in the experiment with UO-31 renal, 32.4%; with TK-10 renal, 100%; in the experiment on ACHN renal, 49.9%. In addition, the growth in the experiment on CAKI-1 renal was 44.1%; with A498 renal it was 71.3%; in the experiment with CCRF-CEM leukemia it was 31.9%; in the experiment on MOLT-4 leukemia, 28.9%; in the experiment on RPMI-8226 leukemia, 4.47% (active); in the experiment with OVCAR-8 ovarian it was 51.5%. For the same compound, the growth in the experiment with OVCAR-5 ovarian is 85.6%; in the experiment with OVCAR-4 ovarian, 56.7%; in the experiment on SK-OV-3 ovarian, 90.4%; in the experiment with OVCAR-3 ovarian, 69.8%; in the experiment with HS 578T breast it was 76.1%; in the experiment with NCI/ADR-RES ovarian, 29.9%.
`Cc1ccc(OC(=O)c2ccc(Cl)cc2)cc1`: the growth in the experiment with SK-MEL-2 melanoma was 103%; in the experiment with EKVX NSCLC it was 99.1%; in the experiment on SN12C renal, 95.9%; in the experiment with UO-31 renal, 102%; in the experiment with TK-10 renal, 98.2%; with ACHN renal, 95.6%. Further, the growth in the experiment with CAKI-1 renal is 81.8%; in the experiment on A498 renal, 114%; in the experiment on CCRF-CEM leukemia it was 55.9%; with MOLT-4 leukemia, 113%; in the experiment on RPMI-8226 leukemia, 92.4%; in the experiment on OVCAR-8 ovarian, 96.7%. For the same compound, the growth in the experiment on OVCAR-5 ovarian was 97%; in the experiment on SK-OV-3 ovarian, 116%; in the experiment with IGROV1 ovarian, 116%; with OVCAR-3 ovarian, 99.9%; in the experiment on HS 578T breast, 110%; with NCI/ADR-RES ovarian it was 107%.
For the compound `O=S(=O)(Nc1ccc(I)cc1F)c1ccc(-c2cnc(C3CC3)o2)cc1`, the growth in the experiment with SK-MEL-2 melanoma is 40.7%; in the experiment on EKVX NSCLC it was 68.5%; in the experiment on SN12C renal, 71.5%; in the experiment on UO-31 renal, 70.1%; in the experiment on TK-10 renal, 88.6%; in the experiment with ACHN renal, 77.2%. Also, the growth was 40.9% in the experiment on CAKI-1 renal; -10% (active) with A498 renal; 61.1% with CCRF-CEM leukemia; 37.5% in the experiment on MOLT-4 leukemia; 71.1% with RPMI-8226 leukemia; 70% in the experiment with OVCAR-8 ovarian. For the same compound, the growth is 88.2% with OVCAR-5 ovarian; 60.5% with OVCAR-4 ovarian; 71.5% with SK-OV-3 ovarian; 45.4% with IGROV1 ovarian; 16.1% in the experiment with OVCAR-3 ovarian; 35.2% in the experiment on HS 578T breast. The growth in the experiment on NCI/ADR-RES ovarian was 28%.
Take `CN(C)S(=O)(=O)c1ccc(S(=O)(=O)Nc2cccc(Cl)c2N2CCCCC2)cc1`: the growth with SK-MEL-2 melanoma is 73.8%; in the experiment on EKVX NSCLC, 68.2%; in the experiment on SN12C renal, 83%; in the experiment with UO-31 renal, 72.7%; with TK-10 renal, 102%; in the experiment with ACHN renal, 75.3%. The growth was 31.6% in the experiment with CAKI-1 renal; 103% in the experiment with A498 renal; 75% with CCRF-CEM leukemia; 68.9% with MOLT-4 leukemia; 48% with RPMI-8226 leukemia; 92% in the experiment with OVCAR-8 ovarian. The growth in the experiment with OVCAR-4 ovarian is 68.2%; in the experiment with SK-OV-3 ovarian, 98.3%; in the experiment with IGROV1 ovarian, 82.5%; with OVCAR-3 ovarian it was 90.6%; in the experiment with HS 578T breast, 91.8%; in the experiment on NCI/ADR-RES ovarian it was 76.6%.
For the compound `CC[C@@H](C(=O)[C@@H](C)[C@@H](O)[C@H](C)[C@@H]1O[C@@H]([C@@H](CC)C(=O)O)CC[C@@H]1C)[C@H]1OC2(C=C[C@@H](O)[C@]3(CC[C@@](C)([C@H]4CC[C@](O)(CC)[C@H](C)O4)O3)O2)[C@H](C)C[C@@H]1C` (some centres undefined), the growth is -55.1% (active) in the experiment on SK-MEL-2 melanoma; 34.3% in the experiment with EKVX NSCLC; 16.1% in the experiment with SN12C renal; 20.4% with UO-31 renal; 29.7% in the experiment with TK-10 renal; 33.4% with ACHN renal. In addition, the growth in the experiment on CAKI-1 renal was 18.2%; in the experiment with A498 renal, -79.2% (active); in the experiment on CCRF-CEM leukemia, 0.899% (active); in the experiment with MOLT-4 leukemia, -8.95% (active); with RPMI-8226 leukemia it was -36.1% (active); in the experiment with OVCAR-8 ovarian, 31.9%. Besides, the growth with OVCAR-5 ovarian is 57.7%; in the experiment with OVCAR-4 ovarian it was 35.8%; with SK-OV-3 ovarian it was 30.2%; with IGROV1 ovarian it was 40.2%; in the experiment on OVCAR-3 ovarian it was 14.6%; in the experiment on HS 578T breast, 30%. Besides, the growth in the experiment with NCI/ADR-RES ovarian is 29.6%.
As for `O=C(/C=C/c1cccc(Cl)c1)c1ccc(O)c(CN2CCN(c3cc4c(cc3F)c(=O)c(C(=O)O)cn4C3CC3)CC2)c1`, the growth in the experiment with SK-MEL-2 melanoma is 53.7%; with EKVX NSCLC it was 55.7%; in the experiment on SN12C renal, 18.9%; with UO-31 renal, 21.5%; in the experiment on TK-10 renal, 48.1%; with ACHN renal it was 27.7%. The growth is 44.6% with CAKI-1 renal; 25.9% in the experiment with A498 renal; 25.1% with CCRF-CEM leukemia; 59.9% with MOLT-4 leukemia; 4.11% (active) with RPMI-8226 leukemia; 20.6% in the experiment on OVCAR-8 ovarian. For the same compound, the growth in the experiment on OVCAR-5 ovarian is 52.6%; in the experiment with OVCAR-4 ovarian, 79.5%; with SK-OV-3 ovarian it was 79.8%; with IGROV1 ovarian it was 48%; in the experiment on OVCAR-3 ovarian, 40.8%; in the experiment on HS 578T breast, 41.3%. The growth in the experiment on NCI/ADR-RES ovarian is 60.5%.
Take `C=CC(=O)Nc1cccc(-c2nc(SC)nc(Nc3ccccc3OC)c2C#N)c1`: the growth with SK-MEL-2 melanoma is 73.9%; in the experiment with EKVX NSCLC it was 63.7%; with SN12C renal it was 48.4%; with UO-31 renal it was 19.2%; in the experiment on TK-10 renal, 36.1%; with ACHN renal, 37.7%. Besides, the growth in the experiment with CAKI-1 renal was 56.6%; in the experiment with A498 renal, 61.4%; with CCRF-CEM leukemia, 40.8%; with MOLT-4 leukemia it was 33.4%; with RPMI-8226 leukemia, 29.7%; in the experiment on OVCAR-8 ovarian, 34.5%. The growth is 42.9% in the experiment with OVCAR-5 ovarian; -26.4% (active) with OVCAR-4 ovarian; 91.8% with SK-OV-3 ovarian; 69.3% with IGROV1 ovarian; 23.4% in the experiment on OVCAR-3 ovarian; 16.8% in the experiment on HS 578T breast. Besides, in the experiment with NCI/ADR-RES ovarian, the growth is 29.3%.
Regarding `COc1cc2nc(N3CCCC3)nc(NCc3ccccc3)c2cc1OC`, the growth with SK-MEL-2 melanoma was 106%; in the experiment on EKVX NSCLC it was 74.7%; with SN12C renal, 69.6%; in the experiment on UO-31 renal, 52.1%; with TK-10 renal it was 100%; in the experiment with ACHN renal, 62.2%. The growth in the experiment with CAKI-1 renal was 65.8%; with A498 renal, 36.3%; with CCRF-CEM leukemia it was 5.92% (active); with MOLT-4 leukemia it was 35.4%; in the experiment on RPMI-8226 leukemia, 12.7%; with OVCAR-8 ovarian, 78.9%. Moreover, the growth in the experiment on OVCAR-5 ovarian was 80.4%; in the experiment on OVCAR-4 ovarian, 57.2%; in the experiment with SK-OV-3 ovarian, 96%; in the experiment on IGROV1 ovarian, 90.4%; with OVCAR-3 ovarian, 68.1%; in the experiment with HS 578T breast, 73.7%. The growth in the experiment on NCI/ADR-RES ovarian is 72.4%.
